Reference: PubChem BioAssay AID652042 (Broad Institute, 2013)
About 350 (32%) of roughly 1,100 compounds were called active. Only a sample is shown. Potency and affinity values are given separately. Unmarked numbers belong to inactive results. How the calls were made is not given here.

Assay: CEM21 lymphoblast cell cytotoxicity, dose response, cytotoxicity control for viral fusion inhibitor project, CellTiter-Glo luminescence, cherry-picked (AID 652042)
Conditions: CEM21 cells viability, CellTiter-Glo ATP luminescence, 24 h; series mostly up to 35 µM; activity change, negative = cytotoxicity: at the top concentration

Compound	activity change, negative = cytotoxicity
CO[C@H]1CN(C)C(=O)c2cc(NS(=O)(=O)c3ccc(Cl)cc3)ccc2OC[C@@H](C)N(C)C[C@@H]1C	3.29%
Cc1cc2ncn(S(=O)(=O)N3CCCCC3)c2cc1C	-4.91%
CC(=O)Nc1sc2c(c1C(c1ccc(F)cc1)N1CCOCC1)CCCC2 (configuration not stated)	-20.5%
CC(C)(C)c1ccc(C(=O)N2CCCCCC2=O)cc1	0.857%
CN(C[C@@H](CC1CCCCC1)N(C[C@H](Cc1ccccc1)N(CCc1ccccc1)N=O)N=O)N=O	-12.5%
CC[C@]1(C(=O)OC)[C@H]2C(=O)N(Cc3ccccc3)C(=O)[C@H]2[C@H]2CN=C(SCC3CC3)N21	-6.36%
CO[C@@H]1CN(C)C(=O)c2ccc(NC(C)=O)cc2OC[C@@H](C)N(Cc2cncnc2)C[C@@H]1C	1.19%
COc1ccc(-c2cn3c(C)c(C(=O)Nc4cccc(NC(C)=O)c4)sc3n2)cc1	1.6% [at 16 µM]
O=C(N/N=C/c1ccc(-n2ccnc2)cc1)c1cccs1	-9.81%
Cc1ccc(-n2nnnc2-c2cnn(-c3ccc(F)cc3)c2C(F)(F)F)cc1	-12.1%
CCc1ccc([C@H]2[C@@H]3C(=O)C[C@@H]4C(=O)N(C5CCCCC5)C(=O)[C@@H]4[C@@H]3CN2S(=O)(=O)c2ccc(C)cc2)cc1	-1.79%
COc1ccc(OC2C(=O)N(Cc3ccc4c(c3)OCO4)C2c2cccs2)cc1 (configuration not stated)	-12%
COC(=O)[C@H](Cc1ccccc1)NC(=O)Cn1cnc(C(=O)Nc2ccc(C)c(C)c2)n1	2.54%
O=S(=O)(c1ccccc1Cl)N1CCCC1c1nc(-c2ccc(Cl)cc2)no1 (configuration not stated)	-8.34%
CCNC(=O)C[C@@H]1CC[C@@H]2[C@H](COC[C@@H](O)CN2C(=O)c2ccccn2)O1	2.57%
COC(=O)C1(C(=O)OC)C[C@H](c2ccccc2)N(Cc2ccccc2OC)[C@@H]1c1ccccc1	-15.9%
COc1ccc(CCNc2oc(-c3cccc4ccccc34)nc2P(=O)(OC)OC)cc1OC	-3.52% [at 16 µM]
COc1ccc(S(=O)(=O)Nc2ccc3c(c2)CC(=O)N([C@H](C)CO)C[C@H](C)[C@H](CN(C)S(=O)(=O)c2cccs2)O3)cc1	-4.69%
CC(C)CNS(=O)(=O)c1ccc(CCC(=O)N2CCN(Cc3ccc4c(c3)OCO4)CC2)cc1	-1.06%
CN1C(=O)C2(c3ccccc31)N(C)CC(c1ccccc1)C21SC(=S)N(Cc2ccco2)C1=O (configuration not stated)	-11.9%
C[C@@]12C(=O)N(Cc3ccco3)CC(=O)N1[C@H]1c3ccccc3OC[C@@H]1[C@@H]2c1ccccc1	-10.9%
O=C(NCCCN1CCc2ccccc2C1)Nc1ccc(Cl)cc1	-12.5%
CCCCn1c(N)c(N(CC(C)C)C(=O)c2ccc(S(=O)(=O)N(CC)c3ccccc3)cc2)c(=O)[nH]c1=O	-1.92%
NC(=O)c1sc2nccc(Nc3ccccc3)c2c1N	-3.31%
CCc1nc2ccc(C(=O)NCCN3CCNC3=O)cn2c1N(CC)Cc1cccc(Br)c1	-7.03%
Cc1ccccc1OCC(=O)Nc1cccc(C(=O)O)c1	-10.9%

Compound	activity change, negative = cytotoxicity
O=C(Nc1ccc(F)cc1)C1CCCN1S(=O)(=O)c1ccc(Br)cc1 (configuration not stated)	-8.12%
CC(=O)c1c(C)[nH]c(C(=O)OCC(=O)Nc2c(C)cccc2C)c1C	-2.58%
O=C(Cc1ccc(S(=O)(=O)N2CCOCC2)s1)N1CCN(S(=O)(=O)c2ccc(Cl)cc2)CC1	-5.29%
Cc1cc(Cl)ccc1OCC(=O)NNC(=O)C1CSC2(C)CCC(=O)N12 (configuration not stated)	2.33%
Cc1ccc(-c2nnc(N3CCN(C(=O)COc4ccccc4)CC3)c3ccccc23)cc1	-11.2%
CC(NC(=O)c1cc(S(=O)(=O)N(C)C)ccc1N1CCCC1)C1CC2CCC1C2 (configuration not stated)	2.17%
COCCCn1c(-c2ccc(S(=O)(=O)N3CCOCC3)cc2)csc1=Nc1ccccc1	-20.8%
O=C(CCc1ccc(S(=O)(=O)N2CCOCC2)cc1)Nc1nc(COc2ccccc2)cs1	-22.9%
O=C(CN1C(=O)c2ccccc2S1(=O)=O)N1CCc2ccccc21	-5.92%
Clc1ccc(-c2noc(CSc3nnc(-c4ccncc4)n3-c3ccccc3)n2)cc1	-16.1%
Cc1cccc(C)c1NC(=O)N1CCN(c2nc3ccccc3s2)CC1	-12.1%
O=C(NC1CCCCC1)C(c1cccs1)N(Cc1cccs1)C(=O)c1ccco1 (configuration not stated)	-7.51%
COc1ccc(-c2nnn(CC(=O)N(Cc3cccs3)C(C)C(=O)NC3CCCC3)n2)cc1OC (configuration not stated)	-11.7%
c1ccc2c(c1)OCC(CNc1ncnc3nc[nH]c13)O2 (configuration not stated)	-3.4%
CO[C@H](C(=O)N(C)C[C@@H]1OCc2ccccc2-c2c(n(C)c3ccccc23)C(=O)N([C@H](C)CO)C[C@@H]1C)c1ccccc1	-3.18%
COc1ccc(CNC(=O)N(C)C[C@H]2OCc3ccccc3-c3ccccc3C(=O)N([C@H](C)CO)C[C@@H]2C)cc1	-3.63%
C[C@H]1CN([C@@H](C)CO)C(=O)c2c(c3ccccc3n2C)-c2ccccc2CO[C@H]1CN(C)C(=O)Cc1ccccc1	-12.5%
C[C@H]1CN([C@@H](C)CO)C(=O)c2c(c3ccccc3n2C)-c2ccccc2CO[C@H]1CN(C)C(=O)Nc1cccc(F)c1	-19.9%
C[C@H]1CN([C@@H](C)CO)C(=O)c2ccccc2-c2ccccc2CO[C@@H]1CN(C)C(=O)Nc1cccc(C(F)(F)F)c1	-19.8%
C[C@H](C(=O)N(C)C[C@@H]1OCc2ccccc2-c2ccccc2C(=O)N([C@@H](C)CO)C[C@H]1C)c1ccccc1	-8.58%
C[C@H](C(=O)N(C)C[C@@H]1OCc2ccccc2-c2ccccc2C(=O)N([C@@H](C)CO)C[C@@H]1C)c1ccccc1	-1.93%
C[C@H](CO)N1C[C@H](C)[C@@H](CN(C)C(=O)[C@H](Cc2ccccc2)N(C)C)OCc2ccccc2-c2c(n(C)c3ccccc23)C1=O	-20.8%
CC1(C)C2CCC1(C)C(OCCNCCOC(=O)Nc1ccccc1)C2 (configuration not stated)	-25.1%
CCN1C(=O)[C@H]2[C@@H](c3ccc(C)cc3)N3C(=O)N(c4cccc(Br)c4)C(=O)[C@@]3(CC)[C@H]2C1=O	-6.07%
CCN1C(=O)[C@H]2[C@@H](c3ccc(C)cc3)N3C(=O)N(c4cccc(Br)c4)C(=O)[C@@]3(CC(C)C)[C@H]2C1=O	1.19% [at 16 µM]
C[C@H](CO)N1C[C@H](C)[C@H](CN(C)S(=O)(=O)c2cccs2)Oc2ccc(NC(=O)Cc3cn(C)c4ccccc34)cc2CC1=O	-4.75%
